PubChem BioAssay (NCI)
About 79,000 compounds went through this panel and 15% of them were active in at least one assay; those are over-represented in the sample as a whole. Active and inactive are the calls of the source. No stated cut-off is given here; in the data, active means growth inhibition above about 70%; inactive means the rest.

Assays:
[1] = NCI Yeast Anticancer Drug Screen. Data for the rad50 strain (AID 155);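 further: 0% = growth of vehicle-only cultures of the same strain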; conditions: S. cerevisiae rad50 strain growth inhibition; at 50.0 µM; stronger effect = higher value
Procedure, shortened: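 Readout: growth inhibition relative to vehicle-treated cultures. Compound exposure was carried out in a genetically defined yeast strain deficient in DNA damage repair.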

[2] = NCI Yeast Anticancer Drug Screen. Data for the mec2-1 strain (AID 157); conditions: S. cerevisiae mec2-1 strain, at 50.0 µM, stronger effect = higher value
Procedure, shortened: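 mec2-1 yeast strain, carrying an alteration in DNA damage repair or cell cycle control, was exposed to compounds; growth inhibition was measured relative to vehicle-treated controls.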

[3] = NCI Yeast Anticancer Drug Screen. Data for the sgs1 mgt1 strain (AID 161);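 further: 0% = growth of cultures given vehicle only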; conditions: S. cerevisiae sgs1 mgt1 strain, at 50.0 µM, stronger effect = higher value
Procedure, shortened: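 Yeast cells carrying a defined DNA-repair defect were exposed to test compounds. Growth inhibition was measured relative to vehicle-treated controls.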

[4] = NCI Yeast Anticancer Drug Screen. Data for the cln2 rad14 strain (AID 165);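 further: 0% = growth equal to vehicle treated cultures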; conditions: S. cerevisiae cln2 rad14 strain, at 50.0 µM, stronger effect = higher value
Procedure, shortened: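 Yeast carrying cln2 and rad14 alterations (cell cycle control and DNA damage repair) were exposed to compounds. Growth inhibition was measured against vehicle-treated controls.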

[5] = NCI Yeast Anticancer Drug Screen. Data for the bub3 strain (AID 167); conditions: S. cerevisiae bub3 mutant strain, at 50.0 µM, stronger effect = higher value
Procedure, shortened: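 Readout: yeast growth inhibition, expressed relative to vehicle-only wells. The test organism is a mutant strain from a panel with lesions in DNA repair or checkpoint genes.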

[6] = NCI Yeast Anticancer Drug Screen. Data for the mlh1 rad18 strain (AID 175); conditions: S. cerevisiae mlh1 rad18 strain growth inhibition; at 50.0 µM; stronger effect = higher value
Procedure, shortened: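 Growth inhibition of the yeast strain was measured after compound exposure and expressed relative to vehicle-treated controls. The strain carries defined defects in DNA damage repair.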

Measured: growth inhibition

O=C(CC(=O)C1CCOC1=O)C(=O)Nc1cccc(Cl)c1 (stereo unspecified)
inactive: [1] -13.8% | [2] -8.55% | [3] 5.5% | [4] -10.7% | [5] -12% | [6] 21.4%

CN(C)/C=C(/N=C(C#N)C#N)C1OCCO1
inactive: [1] 4.1% | [2] 8.55% | [3] -2.55% | [4] -27.1% | [5] 3.8% | [6] -1.7%

COC(=O)CCC(=O)c1ccc(OC)cc1
inactive: [1] 4.7% | [2] -6.5% | [3] 3.35% | [4] -0.95% | [5] 10.2% | [6] 2.45%

FC12CCC(c3ccccc3)(CC1)CC2
inactive: [1] 11.8% | [2] -8.55% | [3] -4% | [4] -30.1% | [5] -3.5% | [6] -7.4%

COC1OC(COS(C)(=O)=O)C(OS(C)(=O)=O)C(OC(=O)c2ccccc2)C1OS(C)(=O)=O (stereo unspecified)
inactive: [1] -6.25% | [2] 8% | [3] -9.6% | [4] 1.15% | [5] -0.85% | [6] 20.6%

CCOC(=O)C(C)c1nc2cc(F)c(F)cc2[nH]c1=O (stereo unspecified)
inactive: [1] -5.45% | [2] 26.5% | [3] 9% | [4] 2.6% | [5] 4.1% | [6] -19.4%

CC(C)(C)OC(=O)NCCCCC(NC(=O)OC(C)(C)C)C(=O)O (stereo unspecified)
inactive: [1] 3.65% | [2] 8.55% | [3] 9.7% | [4] 2.8% | [5] 5.95% | [6] -8.65%

CCC(=O)OCCN(C(=O)CC)c1ccccc1
inactive: [1] 35.6% | [2] 5.75% | [3] 22.2% | [4] -2.5% | [5] -0.05% | [6] 31.4%

CCOC(=O)CC(=O)c1ccccc1SC
inactive: [1] 13.2% | [2] -1.55% | [3] -6.1% | [4] 4.4% | [5] -1.45% | [6] 17.4%

CCCCCCCCCCCCCCCCCCCCCC(=O)O
inactive: [1] -16.1% | [2] -21.4% | [3] -21.1% | [4] -28.3% | [5] -2.15% | [6] -18.1%

CC(C)CNC(=O)O
inactive: [1] 5.15% | [2] -7.1% | [3] -7.5% | [4] -6.15% | [5] -10.8% | [6] -4.75%

CCOC(=O)C(C)C1CCCc2c(C)ccc(C)c21 (stereo unspecified)
inactive: [1] -8.25% | [2] 9.6% | [3] 1.25% | [4] -1.8% | [5] 8.5% | [6] 2.7%

O=C1NN=C(C2CCCCC2)C12CCCCC2
inactive: [1] 8.05% | [2] -2.85% | [3] 1.3% | [4] 2.85% | [5] 5.45% | [6] -8.4%

CCOC(=O)Cc1n[nH]c(=O)c2ccccc12
inactive: [1] -21.6% | [2] 1.4% | [3] 1.2% | [4] -21.4% | [5] -21.8% | [6] -6.95%

CCOC(=O)c1ccc(NN=NCCF)cc1
inactive: [1] 15.8% | [2] 10% | [3] 0.4% | [4] 6.4% | [5] -32.5% | [6] -44.1%

CC1=NN(C(=O)CC(=O)Nc2ccccc2Cl)C(=O)C1N=Nc1ccc(C(=O)O)cc1 (stereo unspecified)
inactive: [1] -3.35% | [2] -6.85% | [3] 6.75% | [4] -9.75% | [5] -5.6% | [6] 17.8%

COC(=O)C(C)c1cccc2ccc3ccccc3c12 (stereo unspecified)
inactive: [1] 16.3% | [2] -11.7% | [3] 16.2% | [4] 9.55% | [5] 15.2% | [6] 23.4%

CC1CCS(=O)(=O)C1 (stereo unspecified)
inactive: [1] -12.8% | [2] -23.1% | [3] -35.9% | [4] 6.8% | [5] -8.4% | [6] -10.1%

Nc1ccc2c(c1)Cc1c-2cc(Cl)c(N)c1Cl
inactive: [1] 8.85% | [2] -0.65% | [3] -18.8% | [4] 6.5% | [5] 13.8% | [6] 6.2%

Oc1[nH]c2ccccc2c1N=Nc1nc(-c2ccccc2)cs1
inactive: [1] -40.6% | [2] -52% | [3] -46% | [4] -0.9% | [5] -30.4% | [6] -18.8%

CC(=O)O[C@H]1CC[C@@]2(C)[C@@H](CC[C@@H]3[C@@H]2CC(=O)[C@]2(C)[C@@H]4[C@H](C[C@@H]32)O[C@]2(CC[C@@H](C)CO2)[C@H]4C)C1
inactive: [1] -11.7% | [2] -12.2% | [3] -11.8% | [4] -13.2% | [5] -34.6% | [6] 2.3%

CC(=O)N(c1c(N)[nH]c(=O)n(C)c1=O)C1OC(CO)C(O)C(O)C1O (stereo unspecified)
inactive: [1] -1.65% | [2] 2.8% | [3] 19.1% | [4] -5% | [5] 4.3% | [6] 12.4%

CC(C)=CCS(=O)c1ccccc1NC1=CC(=O)CC(C)(C)C1 (stereo unspecified)
inactive: [1] -16.2% | [2] -26.1% | [3] -37.6% | [4] -7.55% | [5] -5.8% | [6] -3.55%

C(=C\c1ccccc1)/C=N/N=C/C=C/c1ccccc1
inactive: [1] -5.5% | [2] -30.1% | [3] -10.9% | [4] -37% | [5] 4.45% | [6] -4%

FC(F)(F)c1ccc(C2SCc3nc4ccccc4n32)cc1 (stereo unspecified)
inactive: [1] -43% | [2] -5.4% | [3] -1.95% | [4] -0.5% | [5] -14.2% | [6] 11.3%

CC1CCC2CC(=O)C(Br)CC2(C)C1C (stereo unspecified)
inactive: [1] 23.6% | [2] -8.95% | [3] 9.75% | [4] -5.35% | [5] -3.95% | [6] 7.45%

C=CCOc1ccc(S(=O)(=O)c2ccc(OCC=C)cc2)cc1
inactive: [1] 3.55% | [2] -7.9% | [3] -2.55% | [4] -27.7% | [5] 8.2% | [6] -4.35%

CCCCCC(C/C=N/N(C)C)C(O)(C(F)(F)F)C(F)(F)F (stereo unspecified)
active: [6] 73.2%
inactive: [1] 1.35% | [2] 2.1% | [3] -5.15% | [4] -5.15% | [5] 15.4%

O=C(O)CC1CCC(CC(=O)O)CC1 (stereo unspecified)
inactive: [1] -9.5% | [2] -8.65% | [3] -5.25% | [4] -40.9% | [5] -12.7% | [6] -1.65%

O=C(Nc1cc(Cl)ccc1Cl)Oc1ccc(Cl)cc1C(=O)c1ccccc1
inactive: [1] -45% | [2] -10.4% | [3] -37.8% | [4] -16.8% | [5] -35.4% | [6] -56.9%

C=CCn1c(C23CC4CC(CC(C4)C2)C3)n[nH]c1=S
inactive: [1] 27.6% | [2] 37.7% | [3] -8.45% | [4] 19.2% | [5] 3.55% | [6] -26.3%

NNC(=O)C(=O)Nc1nccs1
inactive: [1] 0.65% | [2] 0.85% | [3] 2.05% | [4] 6.95% | [5] -5.3% | [6] -4.6%

COC(=O)CCN(C)c1ccccc1
inactive: [1] -4.7% | [2] -0.55% | [3] -3.75% | [4] -8.15% | [5] 3.65% | [6] -7.5%

CN1CCN(C(CO)Cc2ccccc2)CC1 (stereo unspecified)
inactive: [1] 3.85% | [2] -10.1% | [3] -9.5% | [4] -15.8% | [5] 8.8% | [6] -7.4%

O=C(Nc1ccc(Cl)c(Cl)c1)OCCN1CCOCC1
inactive: [4] 67.2%
active: [1] 82.3% | [2] 97.2% | [3] 94% | [5] 91.2% | [6] 92.8%

CC(C)CCCC(C)C1CCC2C3=CCC4CC(=O)CCC4(C)C3CCC21C (stereo unspecified)
inactive: [1] 30.9% | [2] -10.9% | [3] 4.65% | [4] 4.35% | [5] -1.2% | [6] 4.5%

CN1CCOC(=O)C(C#N)=C1c1ccccc1
inactive: [1] -26.5% | [2] 6.95% | [3] -9.15% | [4] -17% | [5] -7.25% | [6] -3.15%

CN(C)C(=O)c1cc2ccccc2[nH]1
inactive: [1] 28.9% | [2] 16.4% | [3] 6.7% | [4] 12.8% | [5] 3.75% | [6] 20.2%

CSC(=O)/C=C1\SS/C(=C\C(=O)SC)S1
inactive: [1] -10% | [2] -10.4% | [3] -13.1% | [4] -5% | [5] -11.2% | [6] -16.1%

COc1cc(C[S+]2CCCC2)c(SC)cc1C[S+]1CCCC1
inactive: [1] 25.4% | [2] 50% | [3] 40.2% | [4] 27.5% | [5] 24.1% | [6] 23.1%

OC(C#Cc1ccccc1)(C#Cc1ccccc1)/C=C/c1ccccc1
inactive: [1] 17.1% | [2] -5% | [3] -5.85% | [4] -7.95% | [5] -9.15% | [6] 11.5%
